Bioassay records from PubChem BioAssay.
NS1 inh – influenza NS1 inhibition | Potency, µM (highest dose often 46.1 µM), for the others: at the highest dose activity, positive = more growth | actives 0.4% (n = 270,000) | AID 2326; calls by dose curve; also: actives are rising curves; nearly all actives have a fitted effect of over 50% in size
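OD600 was taken as the measure of yeast growth restored by compound in an NS1-expressing S. cerevisiae strain. Cells had been washed out of glucose medium and diluted 1:100 into galactose -URA medium, pH 6.0.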
Sm TGR block – S. mansoni TGR enzyme inhibition | Q962Y6 | purified TGR, DTNB reduction, TNB absorbance 405 nm | Potency, µM (series often up to 114 µM), for inactives: at the top dose activity change, negative = inhibition, actives largely listed as inhibitors | actives 3% (n = 360,000) | AID 485364; also: % is scaled to controls: 0 for no effect and ±100 for the full control effect; nearly all actives have a fitted effect of over 60% in size
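Kinetic colorimetric format: TGR-catalysed, NADPH-driven DTNB reduction monitored via TNB absorbance. Enzyme dispensed at 20 nM; compound exposure 15 min at room temperature before reaction start.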
RE007 growth inh – less growth of the S. pombe RE007 Vpr strain | S. pombe RE007 Vpr strain, BacTiter-Glo ATP luminescence, 24 h | Potency, µM (top dose mostly 92.2 µM), for the others: at the top dose activity change, negative = less growth, most hits filed as inhibitors | actives 0.21% (n = 360,000) | AID 651644; active = well fitted falling curve with a large enough effect; inconclusive = small, poorly fitted or top-dose-only effect; inactive = no such curve, though single readings can be large or run the other way; also: % is scaled to controls: 0 for no effect and ±100 for the full control effect; nearly all actives have a fitted effect of over 50% in size
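Fission yeast strain RE007, carrying one chromosomally integrated HIV-1 vpr copy, was seeded at OD 0.01 in PMG+AL medium with 23 nL pinned compound. After 24 h at 30 °C and 99% humidity, viability was read by BacTiter-Glo luminescence.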
TbPYK inhibitor – inhibitors of Trypanosoma brucei pyruvate kinase; Q57TT1; TbPYK enzyme, Kinase-Glo Plus ATP luminescence, 45 min; Potency, µM (highest dose often 76.8 µM), without a hit: at the highest dose activity, negative = inhibition, usual class: inhibitors; actives 0.12% (n = 410,000); also: % is scaled to controls: 0 for no effect and ±100 for the full control effect; nearly all actives have a fitted effect of over 50% in size
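Quantitative HTS: titrated library compounds versus trypanosomal pyruvate kinase in TEA buffer (pH 7.2) containing KCl, MgCl2, BSA and Tween-20. Reactions were initiated with ADP, 130 uM final. Kinase-Glo Plus luminescence was read after 45 min at RT.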
LmPK inhibitor – blocks Leishmania mexicana pyruvate kinase activity; purified LmPK, Kinase-Glo ATP luminescence, 1 h; Q27686; AID 1721; Potency, µM (highest dose often 57.5 µM), for inactives: at the highest dose activity change, negative = inhibition, hits mostly inhibitors; actives 0.37% (n = 290,000); also: % is scaled to controls: 0 for no effect and ±100 for the full control effect
Target sequence (Q27686 whole entry, looked up): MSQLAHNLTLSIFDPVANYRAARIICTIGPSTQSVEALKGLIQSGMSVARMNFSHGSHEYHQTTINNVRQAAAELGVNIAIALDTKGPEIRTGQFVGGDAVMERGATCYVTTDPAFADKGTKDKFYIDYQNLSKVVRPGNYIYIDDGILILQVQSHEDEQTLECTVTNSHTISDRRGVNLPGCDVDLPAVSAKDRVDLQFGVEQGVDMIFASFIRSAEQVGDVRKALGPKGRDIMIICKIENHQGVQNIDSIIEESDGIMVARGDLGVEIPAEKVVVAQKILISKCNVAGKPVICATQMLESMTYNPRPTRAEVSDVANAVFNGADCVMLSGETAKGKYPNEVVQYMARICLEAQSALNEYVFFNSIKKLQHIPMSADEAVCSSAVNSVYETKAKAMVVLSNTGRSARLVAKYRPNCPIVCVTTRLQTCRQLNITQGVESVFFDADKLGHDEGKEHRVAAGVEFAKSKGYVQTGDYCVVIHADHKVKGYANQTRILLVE
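qHTS format; LmPK 0.1 nM; substrates PEP 0.5 mM and ADP 0.1 mM. One-hour room-temperature incubation, then coupled luciferase luminescence; 0.5 nM enzyme wells mark activation.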
SARS PLP yeast – inhibitors of SARS-CoV papain-like protease in yeast. S. cerevisiae expressing SARS-CoV PLpro, growth rescue. Potency, µM (doses to about 32.9 µM), inactives show at the highest dose activity, positive = growth rescue, most hits filed as activators. actives 0.19% (n = 330,000). AID 485353; calls by dose curve; also: 0% is about no effect; nearly all actives have a fitted effect of over 55% in size
Starred values were filed as active, the others as inactive; u = inconclusive; x = not tested or not shown; [ ] = another dose, or the depositor's remark. The list is not random: actives were taken first. Their share in the collection is about 3.3%. Unless noted, calls follow the shape of the dose curve; as a rule, active = well fitted curve in the direction sought with a large enough effect; inconclusive = small, poorly fitted or top-dose-only effect, or another doubt; inactive = no such curve, though single readings can be large; an effect the other way counts as inactive or inconclusive. Potency is read from the fitted curve at half-maximal effect.

SMILES | NS1 inh | Sm TGR block | RE007 growth inh | TbPYK inhibitor | LmPK inhibitor | SARS PLP yeast
Cc1ccc(CN2CCN(Cc3cnn(-c4ccc(F)cc4)c3)CC2CCO)o1 (stereo unspecified) | 3% | -19%[57.1 µM] | -8% | -1% | 0% | 0%
O=C(CCN1C(=O)c2ccccc2Sc2ncccc21)Nc1ccc(F)cc1 | x | 16µM* | x | -1% | x | x
CCSc1nc(-c2ccco2)ccc1C#N | -46% | 11µM* | 8% | u | 1% | 4%
COc1ccc(N(CC(=O)NCc2ccco2)S(C)(=O)=O)c(OC)c1 | 0% | -18% | 2% | -18% | -1% | 0%
CC(=O)/C(N=Nc1ccc(C(=O)O)cc1[N+](=O)[O-])=C(\C)O | 1% | -12% | -24% | -16% | 25µM* | 0%
CCn1c(-c2ccccc2)c(C(=O)CCl)c2ccccc21 | 8% | 18µM* | -8% | 0% | 0% | -19%
COC(=O)/C=C1/S/C(=N/NC(=O)c2ccccc2OC)NC1=O | -39% | u | 16% | -15% | -2% | u
Cc1ccc(N(C)C(=O)Cn2cnc3onc(-c4ccc(F)cc4)c3c2=O)cc1C | x | -1% | x | 1% | x | x
CCNc1c([N+](=O)[O-])ncn1C | 3% | 4% | -10% | -11% | -9% | 4%
CSc1oc(-c2ccco2)nc1S(=O)(=O)c1ccccc1 | 5% | 35µM* | 12% | -7% | 21% | -4%
COc1ccc(/C(N)=N/OC(=O)C2CCCCC2)cc1 | 15% | 89µM* | -3% | -8% | -4% | 0%
CC(=O)Nc1cccc(N=NN2CCOCC2)c1 | 0% | -9% | 6% | 2% | -1% | 1%
Cc1ccc(-c2nc3ccccc3s2)cc1NC(=S)NC(=O)/C=C/c1ccco1 | 6% | u | -3% | -6% | 4% | 11%
CC1(C)CC(=O)C(C(C2=C(O)CC(C)(C)CC2=O)c2ccc(Br)s2)C(=O)C1 (stereo unspecified) | 11% | 10µM* | u | u | 5% | -17%
Cc1cc(C)n(CCc2nc3c4ccccc4nc(N4CCN(c5ccccc5)CC4)n3n2)n1 | x | 0% | x | -1% | x | x
Cc1cc(N2CCCCC2)ccc1C=C1C(=O)N(C)C(=S)N(C)C1=O | 2% | 7.1µM* | -24% | u | -4% | -8%
COc1ccc(-c2cc(OC(=O)c3ccc(F)cc3)c3c(C)oc(C)c3c(=O)c2)cc1 | -7% | 35µM* | x | x | 1% | -7%
O=C(c1ccc(Br)o1)N1CCC(c2nc3ccccc3[nH]2)CC1 | x | 40µM* | u | -12% | x | -8%
Cn1c(-c2c(N)n(C3CCCC3)c3nc4ccccc4nc23)nc2ccccc21 | -132% | 13% | 7.1µM* | -9% | 2% | -47%
c1cncc(-c2nc(NCc3ccco3)c3ccccc3n2)c1 | -6% | 25µM* | -18% | 6% | -7% | u
CCOc1ccccc1CNC(=O)c1cc2n(n1)CCCN(Cc1ccc(C)cc1)C2=O | x | 9% | x | -1% | x | x
Cc1oc(-c2ccc(Cl)cc2)nc1CS(=O)CC(=O)NC1CCCCCC1 (stereo unspecified) | 15% | 10µM* | -5% | 3% | -1% | -4%
N#CC1=C(N)OC2=C(CC/C2=C\c2ccc(F)cc2)C1c1ccc(F)cc1 (stereo unspecified) | 4% | 25µM* | x | x | 1% | -1%
C=CCn1c(SCC(=O)NCC2CCCO2)nc2scc(-c3ccco3)c2c1=O (stereo unspecified) | u | 7.9µM* | -22% | -16% | 3% | u
CCOC(=O)c1[nH]c2c(c1Cc1ccccc1)C(=O)CC(c1ccccc1)C2 (stereo unspecified) | x | 8% | x | -7% | x | x
SMILES | NS1 inh | Sm TGR block | RE007 growth inh | TbPYK inhibitor | LmPK inhibitor | SARS PLP yeast
CCC(=O)N(Cc1cc2ccc(C)cc2[nH]c1=O)c1ccccc1OC | u | 89µM* | 1% | 1% | 4% | 3%
O=C1CCCC2=C1C(c1ccc(O)cc1)c1c(ccc3ccccc13)N2 (stereo unspecified) | x | 25µM* | -14% | -3% | 1% | -1%
Nc1nc(Cl)nc2c1ncn2[C@@H]1O[C@H](CO)[C@H](O)C1F (stereo partly specified) | x | x | x | 7% | x | x
O=C1CSC(=S)N1/N=C/c1cc(Br)ccc1O | 4% | 7.9µM* | x | x | u | -6%
CCCN1C(=O)SC(CC(=O)Nc2ccccc2)C1=O (stereo unspecified) | -104% | 1% | 3% | 3% | -2% | 14%
CC(/C=N/n1c(-c2ccncc2)n[nH]c1=S)=C\c1ccco1 | 4% | 32µM* | -3% | u | 2% | 1%
O=C(NN=Cc1c(O)ccc2ccccc12)c1ccc2c(c1)OCO2 | x | x | 3% | -1% | x | 1%
COCC(=O)N(Cc1cc2ccc(C)cc2[nH]c1=O)c1ccccc1C | -1% | 6% | 6% | -4% | 1% | -5%
O=C(N/C(=C\c1ccccc1)C(=O)N1CCOCC1)c1ccco1 | 8% | 8% | -4% | -7% | 4% | 9%
COc1cccc(/C=C/c2nc(S(=O)(=O)c3ccccc3)c(N(C)C)o2)c1 | -2% | u | 1% | 23% | 1% | -1%
Cc1nnc2n(C3CCCCC3)c(=O)c3c4c(sc3n12)CCC4 | -2% | -25% | x | x | 5% | -4%
CC(NC(=O)c1nn(C)c2c1CSc1ccccc1-2)c1ccccc1 (stereo unspecified) | x | -5% | x | 1% | x | x
Nc1n[nH]c2cc(=O)n(-c3cccc(C(F)(F)F)c3)nc12 | x | 22µM* | 13% | -4% | -13% | 0%
CSc1nsc(SCc2cnc(C)nc2N)n1 | 6% | 40µM* | 116% | -12% | 6% | 0%
COCCn1nnnc1C(c1ccccc1OC)N1CCN(c2ccccc2F)CC1 (stereo unspecified) | -10% | 0% | -10% | -4% | 0% | 11%
